Test results: PubChem BioAssay (NCI)
This is part of a sample that, as a whole, favours compounds with a hit. Of some 79,000 tested, about 15% had one in any assay. Unmarked numbers belong to inactive results. Active and inactive are the calls of the source. Cut-off read from the data, not from the text of the source: active = growth inhibition above about 70%; inactive = the rest.

Legend:
[1] = NCI Yeast Anticancer Drug Screen. Data for the rad50 strain (AID 155);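 note: 0% = growth of vehicle-only cultures of the same strain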; settings: S. cerevisiae rad50 strain growth inhibition, hits give high values
How it was run: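 Vehicle-treated cultures provide the reference for the growth inhibition reported for compound-exposed, repair-deficient yeast.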

[2] = NCI Yeast Anticancer Drug Screen. Data for the mec2-1 strain (AID 157); settings: S. cerevisiae mec2-1 strain, hits give high values
How it was run: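 Growth inhibition is read against vehicle-treated controls after compound exposure of the mec2-1 yeast strain, which is defective in DNA damage repair or cell cycle control.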

[3] = NCI Yeast Anticancer Drug Screen. Data for the sgs1 mgt1 strain (AID 161);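 note: 0% = growth of cultures given vehicle only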; settings: S. cerevisiae sgs1 mgt1 strain, hits give high values
How it was run: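 Yeast cells carrying a defined DNA-repair defect were exposed to test compounds. Growth inhibition was measured relative to vehicle-treated controls.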

[4] = NCI Yeast Anticancer Drug Screen. Data for the cln2 rad14 strain (AID 165);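 note: 0% = growth equal to vehicle treated cultures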; settings: S. cerevisiae cln2 rad14 strain, hits give high values
How it was run: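 Growth inhibition, relative to vehicle-treated controls, is the read-out. The test organism is a yeast strain with defined genetic alterations, cln2 rad14.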

[5] = NCI Yeast Anticancer Drug Screen. Data for the bub3 strain (AID 167); settings: S. cerevisiae bub3 mutant strain, hits give high values
How it was run: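 Mutant yeast screening strain plus compound; vehicle-treated cultures serve as the 0% inhibition reference.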

[6] = NCI Yeast Anticancer Drug Screen. Data for the mlh1 rad18 strain (AID 175); settings: S. cerevisiae mlh1 rad18 strain growth inhibition, hits give high values
How it was run: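 Cells of a genetically altered yeast strain, deficient in DNA damage repair, were treated with compound. Their growth was then compared with that of vehicle-treated cultures to give inhibition.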

[7] = at 5.0 µM (retest, dose inferred, filed as 0.5)
[8] = at 50.0 µM (retest, dose inferred, filed as 5.0)

Compound	growth inhibition [1, 7]	growth inhibition [1, 8]	growth inhibition ([1]; at 50.0 µM)	growth inhibition [2, 7]	growth inhibition [2, 8]	growth inhibition ([2]; at 50.0 µM)	growth inhibition [3, 7]	growth inhibition [3, 8]	growth inhibition ([3]; at 50.0 µM)	growth inhibition [4, 7]	growth inhibition [4, 8]	growth inhibition ([4]; at 50.0 µM)	growth inhibition [5, 7]	growth inhibition [5, 8]	growth inhibition ([5]; at 50.0 µM)	growth inhibition [6, 7]	growth inhibition [6, 8]	growth inhibition ([6]; at 50.0 µM)
CN(C)C(=S)N/N=C/c1ccccn1	94% (active)	98% (active)	98.7% (active)	95% (active)	98% (active)	98.9% (active)	95% (active)	99% (active)	98.4% (active)	95% (active)	99% (active)	98.3% (active)	95% (active)	97% (active)	99% (active)	95% (active)	98% (active)	98.8% (active)
O=C(O)CCCc1ccc2c(c1)CC1(C2)Cc2ccc(CCCC(=O)O)cc2C1	28%	44%	-38%	21%	33%	2.15%	27%	38%	-28.3%	22%	27%	8.65%	20%	29%	9.45%	28%	45%	-5.8%
CCc1ccc(C)nc1	-1%	-3%	20.9%	1%	-1%	1.05%	3%	0%	1.1%	0%	3%	0.85%	-2%	-5%	98.7% (active)	1%	-2%	-1.05%
CC(=O)Oc1ccccc1N(C(C)=O)S(=O)(=O)c1ccc(C)cc1	16%	98% (active)	95.7% (active)	12%	99% (active)	97.5% (active)	11%	99% (active)	96.2% (active)	1%	99% (active)	98.5% (active)	-2%	99% (active)	99.2% (active)	34%	99% (active)	98.8% (active)
c1ccc(N/N=C2/CCCC3/C(=N\Nc4ccccc4)CCCC23)cc1 (configuration not stated)	3%	99% (active)	98.2% (active)	-5%	99% (active)	65.5%	13%	99% (active)	63.2%	-11%	99% (active)	73.8% (active)	-8%	98% (active)	9.85%	15%	99% (active)	96.1% (active)
O=C1C2C3C=CC(C2C(=O)N1CN1CCOCC1)C1C2C(=O)N(CN4CCOCC4)C(=O)C2C31 (configuration not stated)	-6%	-10%	1.85%	11%	3%	10.2%	-4%	-25%	-1.35%	-26%	-7%	39%	1%	-9%	-17.8%	-31%	-12%	0.8%
OC(CCN1CCOCC1)(c1cccc(Cl)c1)C1CCCCC1 (configuration not stated)	3%	45%	72.1% (active)	1%	19%	-0.6%	0%	73% (active)	45.7%	2%	40%	-26.9%	2%	68%	75.4% (active)	2%	58%	40.8%
CC(C)(CC#N)c1cc(CC(C)(C)c2cc(CC(C)(C)c3cc(CC(C)(C)C4(C)OCCO4)no3)no2)no1	-2%	2%	16.8%	-4%	-2%	2.6%	-2%	6%	-17.4%	1%	-4%	0.5%	-3%	0%	-1.9%	-2%	-8%	12.8%
COc1cc([C@H]2c3c(cc(OC)c(OC)c3OC)CC3COC(=O)[C@@H]32)cc2c1OCO2 (some centres not stated)	4%	37%	95.5% (active)	2%	25%	98.8% (active)	9%	38%	52.2%	1%	4%	98.5% (active)	-2%	53%	99.3% (active)	-2%	9%	97.5% (active)
